# Measurements taken from the supplement of paper PMC7866885, “A novel bicyclic 2,4-diaminopyrimidine inhibitor of Streptococcus suis dihydrofolate reductase” (PeerJ, 2021).
# ± gives the standard deviation.
# What was measured:
# Streptococcus suis HE06 = assay: percent growth relative to DMSO control; higher = less growth inhibition; conditions: 10 µM; incubation time 18 h
# Method: (§1)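 CLSI broth microdilution: 5x10^4 CFU of Streptococcus suis (strain P1/7 or HE06) incubated with 10 µM Pathogen Box compound in cation-adjusted Mueller Hinton broth, 37 °C, 5% CO2, 18 h. Growth read as OD600 and expressed as percent of the DMSO-treated control (100%); mean ± SD of three independent experiments.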
# Streptococcus suis P1/7 = assay: as above; conditions: 10 µM; incubation time 18 h
# Method: as §1
Structure (SMILES),percent growth (Streptococcus suis HE06) [%],percent growth (Streptococcus suis P1/7) [%]
Cc1ccc(Oc2ccc(NC(=O)CNc3ccccc3N3CCCC3=O)cc2)cc1,86.9 ± 11,104 ± 14
O=C1COCc2ccc(Br)cc2N1Cc1ccc(C(F)(F)F)cc1,84.3 ± 26,75.4 ± 7.3
CC(=O)N(CCN(C(=O)c1ccc(F)cc1)c1ccccc1)c1ccccc1,86.6 ± 26,69 ± 13
CCCc1ccc(S(=O)(=O)Nc2ccc(CN3CCN(CC4CC4)CC3)cc2)cc1,88 ± 15,94.1 ± 34
CS(=O)(=O)c1ccccc1C(=O)N(Cc1ccccc1)c1ccccc1,115 ± 7.9,107 ± 33
Cc1nc(-c2cccc(NCc3ccccc3)c2)[nH]c1C,60.1 ± 36,12 ± 5.5
CCC(Sc1nc2ccccc2o1)C(=O)Nc1nnc(C)s1 (centres undefined),34.1 ± 46,0.154 ± 0.27
CC(C)n1ncc2c(C(=O)NCC(c3cccs3)N3CCOCC3)cc(-c3ccccc3)nc21 (centres undefined),89.9 ± 4.6,106 ± 36
COc1ccc(C2=NCCN2)cc1-c1cn(-c2cccc(C3=NCCN3)c2)nn1,99.9 ± 10,87.9 ± 21
CCc1nc2ccc(C(=O)NCc3ccc4c(c3)OCO4)cn2c1N(C)Cc1cccs1,122 ± 67,72.9 ± 11
NS(=O)(=O)c1cccc(-c2ccc3ncc(N4CCOCC4)nc3c2)c1,99.2 ± 34,71.6 ± 6.4
c1cncc(NCc2ccc(-c3cc4ccncc4cc3OC3CCNCC3)s2)c1,100 ± 18,66.3 ± 22
O=C(C1CCN(c2nnnn2-c2ccccc2)CC1)N1CCc2ccccc2C1,86.9 ± 28,62.4 ± 21
Cc1cccc(-c2nc(Nc3ccncn3)c3sccc3n2)n1,0.0155 ± 0.027,0.888 ± 0.29
CN1CCN(CCCOc2ncc(Nc3ncc(-c4ccc(C(F)(F)F)c(F)c4)nc3C(N)=O)cn2)CC1,114 ± 43,97.2 ± 9.4
Nc1ncnc2c1c(-c1cnc3ccccc3c1)nn2CC1CCNCC1,94.9 ± 5.4,102 ± 20
CC1(COc2ccc(N3CCC(Oc4ccc(OC(F)(F)F)cc4)CC3)cc2)Cn2cc([N+](=O)[O-])nc2O1 (centres undefined),91.7 ± 9.5,114 ± 61
O=C(Nc1ccc(C(F)(F)F)c(C(F)(F)F)c1)c1cc(Cl)ccc1O,0,6.44 ± 11
CCOC(=O)NC(=O)c1ccsc1NC(=O)c1nc2ccccc2s1,0.167 ± 0.2,5.08 ± 8.2
CC(=O)NCC1CN(c2ccc(-c3ccc(CNCc4cn[nH]n4)cc3)c(F)c2)C(=O)O1 (centres undefined),0.542 ± 0.94,0.637 ± 0.99
CCN(CC)S(=O)(=O)c1ccc(Cl)c(C(=O)Nc2ccc3nc(C)sc3c2)c1,83.9 ± 6.7,138 ± 70
CCc1cc(=O)n(C)c(SC(C)C(=O)Nc2ccc(F)cc2)n1 (centres undefined),110 ± 23,74.8 ± 63
Cc1cc(NCC(C)C)c2n[nH]c(-c3ccccc3)c2n1,81.1 ± 5.3,122 ± 79
Cc1noc(C)c1C(=O)N1CCCC(c2[nH]c3c(C)cccc3c2-c2ccncc2)C1 (centres undefined),90.2 ± 6.2,90.5 ± 20
CC(C)n1nc(-c2cc3c(Cl)cccc3[nH]2)c2c(N)ncnc21,112 ± 45,74.2 ± 5.9
CO[C@H]1/C=C/O[C@@]2(C)Oc3c(C)c(O)c4c(O)c(/c(=C/NN5CCN(C)CC5)c(O)c4c3C2=O)=N\C(=O)/C(C)=C\C=C/[C@H](C)[C@H](O)[C@@H](C)[C@@H](O)[C@@H](C)[C@H](OC(C)=O)[C@@H]1C,4.41 ± 2.2,1.07 ± 0.94
O=C(Nc1ccc(F)c(-c2nc3cc(-c4ccccc4)cnc3[nH]2)c1)N1CCCC1,99.7 ± 36,83.7 ± 5.5
